Test results as given in PubChem BioAssay (NCI).
This is part of a sample that, as a whole, favours compounds with a hit. Of some 79,000 tested, about 15% had one in any assay. Unmarked numbers belong to inactive results. Activity calls are given as the source filed them. Cut-off read from the data, not from the text of the source: active = growth inhibition above about 70%; inactive = the rest.

Assay: NCI Yeast Anticancer Drug Screen. Data for the bub3 strain (AID 167)
Settings: S. cerevisiae bub3 mutant strain, active compounds read high
Protocol: Growth inhibition of yeast strains with defined genetic alterations is measured as a screen for potential anti-cancer activity. Selected strains with alterations in DNA damage repair or cell cycle control were exposed to compounds and growth inhibition was measured relative to vehicle treated controls. The strain used in this assay is bub3

[1] = at 5.0 µM (retest, dose inferred, filed as 0.5)
[2] = at 50.0 µM (retest, dose inferred, filed as 5.0)

Structure (SMILES) | growth inhibition [1] | growth inhibition [2] | growth inhibition (at 50.0 µM)
Cc1ccc2c(-c3ccccc3)c3ccccc3cc2c1C | -5% | -16% | 37.6%
Cc1cc(Cl)c(O)c(-c2cc(-c3ccccc3O)c(C#N)c(N)n2)c1 | -59% | 73% (active) | 62.4%
Cn1c(=O)c2c(nc([N+](=O)[O-])n2C)n(C)c1=O | 12% | 75% (active) | 79.3% (active)
CN(Cc1cnc2nc(N)nc(N)c2n1)c1ccc(C(=O)NC(CCC(=O)O)C(=O)O)c(Cl)c1Cl (configuration not stated) | -21% | 64% | 77.5% (active)
CCOc1cc2c(cc1O)CC[C@@H]1[C@@H]2CC[C@]2(C)[C@@H](O)CC[C@@H]12 | 25% | 39% | 44.2%
C=C(C)C1(C(=O)OCC(Cl)(Cl)Cl)NC(=O)C(NC(=O)COc2ccccc2)=CO1 (configuration not stated) | 3% | 44% | 85% (active)
CNC(=S)N(C)C(=S)Nn1c(=O)c(C)nn(C)c1=S | -18% | 77% (active) | 78.4% (active)
O=C(CCl)N(Cc1ccccc1)Cc1ccccc1 | 6% | 92% (active) | 85% (active)
COc1ccc(OC)c(C[P+](c2ccccc2)(c2ccccc2)c2ccccc2)c1 | 96% (active) | 99% (active) | 99% (active)
Cc1cc(NS(=O)(=O)c2ccc(NCc3c4ccccc4nc4cc(Cl)ccc34)cc2)no1 | 25% | 99% (active) | 96.2% (active)
[O-][N+]1=C2CCC/C(=N/O)C2(O)C2CCCCC21N1CCOCC1 (configuration not stated) | 22% | 14% | -7.1%
O=C(OC1C2CCC2C2CC21)c1ccc([N+](=O)[O-])cc1[N+](=O)[O-] (configuration not stated) | -5% | 93% (active) | 37.2%
COc1ccccc1C(=O)c1ccc2ccccc2c1 | 3% | 74% (active) | 83.6% (active)
CC(C)N1C(=O)C=CC1=O | 1% | 75% (active) | 46.6%
